Source: the supplement of paper PMC11732987, “Enantioselective OTUD7B fragment discovery through chemoproteomics screening and high-throughput optimisation” (Communications Chemistry, 2025)

Experiments:
Experiment in all cases: log2 ratio of Biotin-Ahx-Ub-VS probe labelling (fragment/DMSO); higher = less target engagement (more negative = stronger competition), active = hit call of the paper (q ≤ 0.05, log2 ratio ≤ -1)
Details in all cases: compound concentration: 200 uM; treatment time: 3 h
OTUD6B = biological target: T1, OTUD6B (UniProt Q8N6M0)
T1 sequence (whole entry): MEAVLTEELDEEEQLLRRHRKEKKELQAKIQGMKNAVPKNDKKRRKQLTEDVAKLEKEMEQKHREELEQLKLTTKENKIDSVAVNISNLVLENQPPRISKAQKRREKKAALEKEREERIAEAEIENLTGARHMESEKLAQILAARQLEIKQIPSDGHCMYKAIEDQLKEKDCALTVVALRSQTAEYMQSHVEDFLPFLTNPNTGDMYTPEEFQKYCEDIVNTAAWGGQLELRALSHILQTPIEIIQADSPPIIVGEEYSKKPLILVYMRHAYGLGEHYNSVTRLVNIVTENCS
Procedure, shortened: (§1)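 Fragment (200 µM) or vehicle was incubated for 3 h with triplicate HEK293T lysate samples of 495 µg, which were then treated with Biotin-Ahx-Ub-VS at 0.5 µM final for 1 h. Labelled DUBs were enriched on NeutrAvidin, digested with LysC and trypsin, and analysed by diaPASEF LC-MS/MS. Values are average log2 fragment/vehicle ratios from an unpaired t-test on global-median-normalised Spectronaut label-free quantities, using proteins with ≥2 unique peptides.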

OTUD7B = biological target: T2, OTUD7B (UniProt Q6GQQ9)
T2 sequence (whole entry): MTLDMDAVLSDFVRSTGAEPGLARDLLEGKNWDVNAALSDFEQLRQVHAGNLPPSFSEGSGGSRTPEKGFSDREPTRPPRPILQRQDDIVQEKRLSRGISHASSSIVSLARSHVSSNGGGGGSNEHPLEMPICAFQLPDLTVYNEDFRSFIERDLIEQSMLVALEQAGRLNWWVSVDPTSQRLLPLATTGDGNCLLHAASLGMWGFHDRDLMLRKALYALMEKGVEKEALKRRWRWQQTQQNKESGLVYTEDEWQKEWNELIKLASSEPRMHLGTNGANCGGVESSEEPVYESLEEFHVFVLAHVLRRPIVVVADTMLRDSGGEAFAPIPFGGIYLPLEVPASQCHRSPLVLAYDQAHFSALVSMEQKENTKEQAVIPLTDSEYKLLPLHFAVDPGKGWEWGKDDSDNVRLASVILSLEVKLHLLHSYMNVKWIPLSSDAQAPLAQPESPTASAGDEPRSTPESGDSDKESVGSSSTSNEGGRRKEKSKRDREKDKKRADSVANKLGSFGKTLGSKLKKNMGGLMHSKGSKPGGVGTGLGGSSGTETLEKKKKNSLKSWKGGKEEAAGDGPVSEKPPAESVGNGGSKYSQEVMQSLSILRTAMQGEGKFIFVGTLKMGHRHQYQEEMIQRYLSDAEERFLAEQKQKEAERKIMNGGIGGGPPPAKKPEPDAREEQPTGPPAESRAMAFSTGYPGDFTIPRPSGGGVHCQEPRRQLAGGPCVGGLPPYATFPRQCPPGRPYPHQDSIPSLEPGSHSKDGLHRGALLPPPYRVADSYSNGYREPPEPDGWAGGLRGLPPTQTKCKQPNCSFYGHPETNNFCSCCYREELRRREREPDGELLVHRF
Procedure, shortened: as §1

PRPF8 = PRPF8 (UniProt Q6P2Q9)
Procedure, shortened: as §1

PSMD7 = biological target: T3, PSMD7 (UniProt P51665)
T3 sequence (whole entry): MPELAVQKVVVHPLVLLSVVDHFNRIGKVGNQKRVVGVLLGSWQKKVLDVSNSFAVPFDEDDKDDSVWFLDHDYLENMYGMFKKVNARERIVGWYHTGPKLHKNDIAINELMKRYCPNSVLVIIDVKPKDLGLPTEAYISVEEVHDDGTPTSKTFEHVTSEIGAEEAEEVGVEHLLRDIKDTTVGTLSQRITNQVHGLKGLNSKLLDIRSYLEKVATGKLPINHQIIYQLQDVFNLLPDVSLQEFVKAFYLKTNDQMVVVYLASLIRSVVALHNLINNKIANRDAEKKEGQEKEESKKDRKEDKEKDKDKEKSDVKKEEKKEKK
Procedure, shortened: as §1

UCHL1 = UCHL1 (UniProt P09936)
Sequence of UCHL1 (P09936 whole entry, looked up): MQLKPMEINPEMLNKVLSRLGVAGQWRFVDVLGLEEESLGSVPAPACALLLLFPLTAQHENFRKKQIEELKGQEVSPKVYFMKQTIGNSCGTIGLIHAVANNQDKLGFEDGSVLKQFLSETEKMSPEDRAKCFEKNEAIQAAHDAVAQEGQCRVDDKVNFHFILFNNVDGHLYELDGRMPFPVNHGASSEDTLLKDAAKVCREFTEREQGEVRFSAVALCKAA
Procedure, shortened: as §1

UCHL3 = biological target: T4, UCHL3 (UniProt P15374)
T4 sequence (whole entry): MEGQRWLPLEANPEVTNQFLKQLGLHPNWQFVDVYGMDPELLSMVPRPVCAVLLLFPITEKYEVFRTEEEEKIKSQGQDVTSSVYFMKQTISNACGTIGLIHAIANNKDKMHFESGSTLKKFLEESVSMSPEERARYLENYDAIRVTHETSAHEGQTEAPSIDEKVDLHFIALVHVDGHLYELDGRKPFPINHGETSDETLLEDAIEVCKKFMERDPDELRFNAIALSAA
Procedure, shortened: as §1

UCHL5 = biological target: T5, UCHL5 (UniProt Q9Y5K5)
T5 sequence (whole entry): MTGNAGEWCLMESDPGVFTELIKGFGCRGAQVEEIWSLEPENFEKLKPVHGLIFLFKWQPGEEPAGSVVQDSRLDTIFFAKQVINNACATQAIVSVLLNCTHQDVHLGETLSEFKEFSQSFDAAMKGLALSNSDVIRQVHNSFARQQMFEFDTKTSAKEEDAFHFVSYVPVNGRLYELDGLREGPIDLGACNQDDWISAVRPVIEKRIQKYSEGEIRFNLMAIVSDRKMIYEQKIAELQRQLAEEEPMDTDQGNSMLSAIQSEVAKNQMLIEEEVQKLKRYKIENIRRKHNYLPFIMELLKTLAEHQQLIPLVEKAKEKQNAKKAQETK
Procedure, shortened: as §1

USP10 = USP10 (UniProt Q14694)
Sequence of USP10 (Q14694 whole entry): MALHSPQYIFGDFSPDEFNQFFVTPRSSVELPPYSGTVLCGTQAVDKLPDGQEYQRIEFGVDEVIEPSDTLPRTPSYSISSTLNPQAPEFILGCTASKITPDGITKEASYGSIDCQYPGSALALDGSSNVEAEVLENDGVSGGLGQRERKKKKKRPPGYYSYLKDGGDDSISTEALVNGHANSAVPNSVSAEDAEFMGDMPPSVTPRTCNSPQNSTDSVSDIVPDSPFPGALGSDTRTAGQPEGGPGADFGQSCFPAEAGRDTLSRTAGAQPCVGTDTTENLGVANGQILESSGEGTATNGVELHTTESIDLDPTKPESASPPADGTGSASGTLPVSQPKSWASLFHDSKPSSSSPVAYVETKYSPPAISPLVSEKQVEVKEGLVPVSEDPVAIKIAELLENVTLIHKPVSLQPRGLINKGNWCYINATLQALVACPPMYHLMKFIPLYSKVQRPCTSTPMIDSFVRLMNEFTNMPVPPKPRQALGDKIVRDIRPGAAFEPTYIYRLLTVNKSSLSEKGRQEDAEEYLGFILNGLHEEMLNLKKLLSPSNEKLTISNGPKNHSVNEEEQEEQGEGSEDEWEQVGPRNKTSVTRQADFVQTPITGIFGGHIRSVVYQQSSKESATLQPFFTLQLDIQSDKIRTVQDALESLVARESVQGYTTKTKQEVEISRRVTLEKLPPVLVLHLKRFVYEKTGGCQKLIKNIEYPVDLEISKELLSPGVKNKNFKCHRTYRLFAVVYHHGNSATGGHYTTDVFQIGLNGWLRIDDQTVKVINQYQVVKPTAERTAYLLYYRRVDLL
Procedure, shortened: as §1

USP15 = biological target: T6, USP15 (UniProt Q9Y4E8)
T6 sequence (whole entry): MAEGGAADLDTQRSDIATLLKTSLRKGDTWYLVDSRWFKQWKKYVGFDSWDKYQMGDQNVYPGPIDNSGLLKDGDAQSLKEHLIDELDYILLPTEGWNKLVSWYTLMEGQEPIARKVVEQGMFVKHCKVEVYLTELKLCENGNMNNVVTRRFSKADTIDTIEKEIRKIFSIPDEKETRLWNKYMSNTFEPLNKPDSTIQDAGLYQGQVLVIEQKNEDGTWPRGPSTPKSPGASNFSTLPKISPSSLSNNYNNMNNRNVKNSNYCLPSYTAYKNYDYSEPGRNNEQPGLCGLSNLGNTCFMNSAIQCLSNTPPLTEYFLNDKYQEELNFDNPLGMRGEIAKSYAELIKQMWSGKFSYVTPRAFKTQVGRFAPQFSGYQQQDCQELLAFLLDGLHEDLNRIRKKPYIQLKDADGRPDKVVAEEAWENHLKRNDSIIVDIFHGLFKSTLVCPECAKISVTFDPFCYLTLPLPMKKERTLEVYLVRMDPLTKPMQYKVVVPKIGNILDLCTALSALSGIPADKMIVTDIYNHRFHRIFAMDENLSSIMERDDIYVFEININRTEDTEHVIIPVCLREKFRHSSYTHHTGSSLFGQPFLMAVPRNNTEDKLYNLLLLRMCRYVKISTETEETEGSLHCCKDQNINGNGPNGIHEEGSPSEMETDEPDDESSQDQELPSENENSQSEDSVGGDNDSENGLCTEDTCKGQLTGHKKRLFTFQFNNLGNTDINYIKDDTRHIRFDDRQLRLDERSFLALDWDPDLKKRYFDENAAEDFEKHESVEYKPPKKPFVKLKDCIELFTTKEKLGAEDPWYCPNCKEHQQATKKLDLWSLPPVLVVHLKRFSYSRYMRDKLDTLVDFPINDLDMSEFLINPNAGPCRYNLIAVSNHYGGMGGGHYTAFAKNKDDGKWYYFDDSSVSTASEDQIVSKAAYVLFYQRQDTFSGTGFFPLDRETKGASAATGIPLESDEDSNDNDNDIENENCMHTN
Procedure, shortened: as §1

USP16 = USP16 (UniProt Q9Y5T5)
Sequence of USP16 (Q9Y5T5 whole entry, looked up): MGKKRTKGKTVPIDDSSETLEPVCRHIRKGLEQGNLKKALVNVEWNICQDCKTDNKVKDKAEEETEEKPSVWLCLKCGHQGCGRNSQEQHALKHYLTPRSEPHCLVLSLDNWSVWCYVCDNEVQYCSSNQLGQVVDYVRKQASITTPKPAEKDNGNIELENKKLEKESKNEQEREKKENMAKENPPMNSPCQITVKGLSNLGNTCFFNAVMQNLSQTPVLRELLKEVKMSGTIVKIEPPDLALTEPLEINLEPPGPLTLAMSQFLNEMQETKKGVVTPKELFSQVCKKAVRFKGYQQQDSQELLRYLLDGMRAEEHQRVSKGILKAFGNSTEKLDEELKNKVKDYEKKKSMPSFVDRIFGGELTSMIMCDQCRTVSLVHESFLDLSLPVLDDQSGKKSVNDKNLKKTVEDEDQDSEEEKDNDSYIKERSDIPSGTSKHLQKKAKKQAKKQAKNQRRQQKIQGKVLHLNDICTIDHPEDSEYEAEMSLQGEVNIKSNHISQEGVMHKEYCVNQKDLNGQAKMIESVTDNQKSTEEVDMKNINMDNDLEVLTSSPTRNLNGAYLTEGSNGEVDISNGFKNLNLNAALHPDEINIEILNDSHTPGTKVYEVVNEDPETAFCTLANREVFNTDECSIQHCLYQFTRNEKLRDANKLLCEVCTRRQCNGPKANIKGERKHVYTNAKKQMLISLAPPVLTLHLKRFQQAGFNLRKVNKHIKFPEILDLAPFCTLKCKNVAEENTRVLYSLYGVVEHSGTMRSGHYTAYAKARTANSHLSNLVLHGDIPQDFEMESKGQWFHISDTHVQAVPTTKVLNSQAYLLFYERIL
Procedure, shortened: as §1

Measured: log2 ratio of Biotin-Ahx-Ub-VS probe labelling

O=C(CCl)N1CCC(C(=O)N2CCCC2)CC1
active: UCHL1 -1.3
inactive: OTUD6B -0.427 | OTUD7B -0.121 | PRPF8 0.0985 | PSMD7 0.0529 | UCHL3 0.284 | UCHL5 0.037 | USP10 -0.257 | USP15 -0.395 | USP16 -0.362
